In the library only some 0.86% were active in any assay of this set; here they are far more common.
CDC25B-CDK2 inh: human CDC25B-CDK2/CyclinA binding inhibition | P30305+P24941 | HTRF CDC25B-CDK2/CyclinA binding, anti-His/anti-Flag; active compounds read high | z-score (concentration not given with the values) | actives 0.72% (n = 94,000) | AID 1259370; in the data active = z-score above about 3.2
TAR Tat displ: HIV-1 TAR-Tat binding disruption. HIV-1 TAR RNA, Tat peptide displacement FRET; active compounds read high. z-score (test concentration not listed). actives 0.6% (n = 100,000). AID 1259389; active = z-score of 3 or more in at least 2 runs
A number is an active result; i = inactive; nt = no result given.

SMILES | CDC25B-CDK2 inh | TAR Tat displ
CCCCCCCCCCCCCCCCCCN=C(C)N | 4.5 | nt
CN(C)CCNC(=O)c1ccc2c(=O)n3c(nc2c1)CCCC3 | nt | i
C=CCn1c(=O)[nH]c2nc3cc(NC(C)=O)c(C)cc3nc2c1=O | i | i
O=C(Nc1ccc(-c2nc3ccccc3o2)cc1)c1nc(-n2cnnc2)ccc1Br | nt | 7.19
O=C1COc2ccc(S(=O)(=O)N3CCOCC3)cc2N1 | nt | i
COCCNC(=O)Nc1ccc2nc(NS(C)(=O)=O)sc2c1 | nt | i
Cn1c(C(=O)NCc2ccccc2Br)cc2oc3ccccc3c21 | 10 | i
CCC(C(=O)Nc1ccccc1Cl)n1nc(C)c2sc3ccccc3c2c1=O (stereo not drawn) | i | i
CCCN1CCN(C(=O)CCc2nnc3ccc(NCc4ccco4)nn23)CC1 | nt | i
Cc1ccc(-c2csc(Nc3ccccn3)n2)cc1 | i | i
CC(=O)Oc1ccc(C2Nc3ccc(C)cc3C3C=CCC32)c(OC(C)=O)c1 (stereo not drawn) | i | i
COc1cc(OC)c(C2Nc3cccc4cccc(c34)N2)c(OC)c1 | i | i
CCOc1cc(/C=C2\SC(=Nc3cccc(Cl)c3C)NC2=O)ccc1O | i | nt
O=C1c2ccccc2C(=O)c2c1ccc(C(=O)O)c2[N+](=O)[O-] | i | nt
CCc1ccc(C2Nc3cccc4cccc(c34)N2)cc1 | i | 34.9
CCc1c(C)nc2ncnn2c1Nc1ccc(C)c(F)c1 | i | i
CCCCOC(=O)C1=C(C)NC2=C(C(=O)CC(c3ccccc3)C2)C1c1ccco1 (stereo not drawn) | i | i
O=S1(=O)C[C@H](N2CCN(c3ccc(F)cc3)CC2)[C@@H](S(=O)(=O)c2cccs2)C1 | i | i
O[C@H]1C=C2CCN3Cc4cc5c(cc4C(C23)[C@@H]1O)OCO5 (stereo partly drawn) | nt | 19.6
COc1cc2ncc(S(=O)(=O)c3ccccc3)c(N3CCCCC3)c2cc1OC | 5.93 | i
Cc1ccc(CNS(=O)(=O)c2ccc3c(c2)C(C)(C)C(=O)N3)cc1 | nt | i
Cc1nc(N2CCOCC2)ncc1C(=O)NCCCN1CCOCC1 | nt | i
O=C1COc2cc(-c3c(N4CCCCC4)c(=O)c3=O)ccc2N1 | nt | i
Cc1nn(C(C)C(=O)NCCc2c[nH]c3ccccc23)c(=O)c2c1sc1ccccc12 (stereo not drawn) | i | i
O=C1c2ccccc2C(=O)N1c1cccc(-c2csc(Nc3cccc4ccccc34)n2)c1 | 18.8 | nt
SMILES | CDC25B-CDK2 inh | TAR Tat displ
CCOC(=O)c1nn(-c2ccc(C)cc2)c(=O)c2c(N)scc12 | 18 | i
COc1ccc(N2CSC3=C(C#N)C(c4cccc(OC)c4OC)CC(=O)N3C2)cc1 (stereo not drawn) | 4 | i
O=C(CCC(=O)N1c2ccccc2NC2=C(C(=O)CCC2)C1c1ccco1)NC1CCCCC1 (stereo not drawn) | nt | 3.61
CC(=O)Nc1cccc(OCc2cc(=O)n3oc(C)cc3n2)c1 | i | 8.1
COc1ccccc1N1CSC2=C(C#N)C(c3ccccc3)CC(=O)N2C1 (stereo not drawn) | 4.9 | i
CCNc1cc(N2CCCC(C(=O)OCC)C2)c2noc3c2c1C(=O)c1ccccc1-3 (stereo not drawn) | i | i
O=c1ccc(-c2ccc(S(=O)(=O)Nc3ccc(Cl)cc3F)o2)n[nH]1 | nt | i
CCOc1ccc(C(=O)Nc2ccc3c(c2)C(=O)c2ccccc2C3=O)cc1 | i | nt
O=C(NC1CC1)c1ccc(NC(=O)c2nsc3ccccc23)cc1 | i | i
COc1cc2ncc(S(=O)(=O)c3ccccc3)c(N3CCC(C)CC3)c2cc1OC | i | i
COc1ccccc1Nc1nc(-c2cc3c(ccc4ccccc43)oc2=O)cs1 | i | nt
O=c1ccc(-c2ccc(S(=O)(=O)Nc3ccc(Br)cc3F)o2)n[nH]1 | nt | 18
Cc1c(C(=O)O)sc2ncnc(N3CCC(c4ccccc4)C3)c12 (stereo not drawn) | nt | i
O=C(O)c1cc(=O)c2cccc(O)c2[nH]1 | nt | 5.3
CN(C(=O)CSc1nc(-c2ccc3c(c2)OCO3)nc2cc(=O)[nH]n12)c1ccccc1 | nt | i
Cc1noc2ncnc(Nc3cccc(-c4ccc(CO)o4)c3)c12 | nt | i
Cc1[nH]ccc2c1[nH]c1cc(=O)ccc12 | nt | 22
O=C1Nc2ccccc2/C1=C/c1cc(F)cc2c1OCOC2 | i | nt
O=C(NCCN1CCc2ccccc2C1)Nc1ccccc1F | i | i
Cc1nn(-c2ccc(F)cc2)c(-n2cccc2)c1C(=O)NC1CCC(C)CC1 (stereo not drawn) | nt | i
COC(=O)c1ccc(Nc2nncc(=O)[nH]2)cc1 | 6.29 | i
COC(=O)c1sc2cccc(F)c2c1S(=O)(=O)Nc1ccc2c(c1)OCO2 | nt | i
O=C(NCc1ccccc1)C(=O)Nc1cc(C(F)(F)F)cc(C(F)(F)F)c1 | i | nt
O=C1C2N=NN(Cc3c(F)cccc3Cl)C2C(=O)N1c1ccc(F)cc1 (stereo not drawn) | i | i

Assay outcomes: PubChem, Center for Chemical Genomics, University of Michigan
